# ST2 IL33 inh – inhibitors of human ST2 (IL1RL1) binding to IL-33 | actives 2.3% (n = 78,000) | inhibition, % for hits at 17 µM | AID 1259354 | AlphaLISA ST2-Fc/biotin-IL-33 interaction, 1 h | Q01638; in the data active = inhibition above about 30%
# Target sequence (Q01638 whole entry, looked up): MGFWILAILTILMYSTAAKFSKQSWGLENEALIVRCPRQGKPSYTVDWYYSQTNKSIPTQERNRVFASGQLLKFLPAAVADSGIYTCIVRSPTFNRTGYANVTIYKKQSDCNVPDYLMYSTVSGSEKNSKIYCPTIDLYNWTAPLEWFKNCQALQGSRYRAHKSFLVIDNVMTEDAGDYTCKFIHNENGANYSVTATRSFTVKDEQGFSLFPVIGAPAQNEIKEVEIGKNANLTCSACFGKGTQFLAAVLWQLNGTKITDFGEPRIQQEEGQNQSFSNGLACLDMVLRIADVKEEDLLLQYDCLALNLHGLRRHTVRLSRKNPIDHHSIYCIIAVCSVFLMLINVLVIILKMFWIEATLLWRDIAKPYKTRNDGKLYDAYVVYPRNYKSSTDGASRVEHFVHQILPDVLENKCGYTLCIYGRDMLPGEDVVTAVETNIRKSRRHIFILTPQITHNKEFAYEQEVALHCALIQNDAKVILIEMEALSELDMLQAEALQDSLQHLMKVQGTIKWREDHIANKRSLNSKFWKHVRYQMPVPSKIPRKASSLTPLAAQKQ
# The depositor's hits bear a star; i = inactive; ! = not active in a repeat. Shown is part of a subset that was picked to be rich in hits.
SMILES,ST2 IL33 inh
COc1ccc(C2=NN3C(C2)c2ccccc2OC3c2ccco2)cc1 (stereo not drawn),i
N#Cc1c(N)n(CCN2CCOCC2)c2nc3ccccc3nc12,36%*
Cc1ccc(S(=O)(=O)N(C)c2c(C)ccc(S(=O)(=O)NCCO)c2C)cc1,i
O=C(NCc1cccnc1)c1cc2ccccc2o1,i
CC1=C(C(=O)Nc2ccc(C)cn2)C(c2cccc(Cl)c2)C2=C(CCCC2=O)N1 (stereo not drawn),i
COc1cc2c(C(=O)NCCN3CCOCC3)cn(C)c(=O)c2cc1OC,i
O=[N+]([O-])c1cc(C(F)(F)F)ccc1N1CCN(S(=O)(=O)c2ccccc2)CC1,i
O=[N+]([O-])c1ccc(C2CNC(c3ccccc3)O2)cc1 (stereo not drawn),i
Cc1[nH]nc2c1C(c1cccc(Br)c1)C1=C(CC(C)(C)CC1=O)N2 (stereo not drawn),i
Cc1ccc2nc(SCC(=O)c3ccc4c(c3)OCO4)[nH]c2c1,i
COc1ccc(N=Cc2cc(Cl)cc([N+](=O)[O-])c2O)cc1Cl,i
Cn1ccnc1CN1CCN(C(=O)c2nccc3ccccc23)CC1,i
Cc1ccsc1[C@@H]1CCN(C(=O)c2ccc(-n3cnnc3)cc2)C[C@H]1O,i
CCOc1ccc(CNC(=O)c2cc3cc4ccc(OC)cc4nc3o2)cc1,i
O=C1CC(NC2CCN(Cc3ccco3)CC2)CN1CCc1ccccc1 (stereo not drawn),i
COc1cc(C=Nc2c(C)n(C)n(-c3ccccc3)c2=O)cc([N+](=O)[O-])c1O,i
Cc1ccc(S(=O)(=O)N2CCN(c3nc(C)cc(N4CCCC4)n3)CC2)c(C)c1,i
Cc1ccc(Nc2nc(-c3ccc(O)c(O)c3)cs2)nc1,42%*
O=C(Nc1cccc(-c2ccco2)c1)C1CCN(Cc2cccn2-c2ccccn2)CC1,32%*
CCn1c(C(C)NC(C)=O)nc2ccccc21 (stereo not drawn),i
CS(=O)(=O)Nc1cc(-c2noc([C@@H]3CCCN3Cc3ccccn3)n2)ccn1,i
N=C1S/C(=C\c2ccc(-c3ccc([N+](=O)[O-])cc3)o2)C(=O)N1c1nccs1,34%*
CC12CC(NC(=O)N1c1ccc(Br)cc1)c1cc(Cl)ccc1O2 (stereo not drawn),i
COc1ccc(CC(=O)Nc2ccc(C)c([N+](=O)[O-])c2)cc1,i
CCOc1ccc(N2C(=O)S/C(=C\c3ccccc3)C2=O)cc1,i
SMILES,ST2 IL33 inh
O=[N+]([O-])c1cc(-n2ncnc2-c2ccccc2Cl)ccc1F,i
N#CSCCCCOc1ccccc1Cl,i
O=S(=O)(Cc1noc([C@@H]2C[C@@H](O)CN2Cc2ccc(-c3ccccn3)cc2)n1)c1ccc(F)cc1,i
COc1ccc(C(=O)ON=C2c3ccccc3-c3ccccc32)cc1,40%*
COc1ccc(Nc2ccc3c4c(ncnc24)-c2ccccc2C3=O)cc1,i
Cc1ccc(C2Nc3ccc(C(=O)c4ccccc4)cc3NC3=C2C(=O)CCC3)cc1 (stereo not drawn),i
CCc1c(C)nc2ncnn2c1Sc1ccccc1NC(=O)Nc1ccc(F)cc1,i
O=[N+]([O-])c1cccc(C2NCCc3c2[nH]c2ccccc32)c1 (stereo not drawn),i
Cc1c(CC(Cl)(Cl)Cl)c2c(n1O)CC(C)(C)CC2=O,i
N=c1c2c(-c3ccccc3)c(-c3ccccc3)oc2ncn1CCCO,i
O=C1C=CC(=O)C(C2=C3C(=O)N(CCc4ccccc4)CC(=O)N3CCC2)=C1,38%*
CCn1cc2c(c1-c1ccc(OC)cc1)c(=O)n(C)c(=O)n2C,i
CCn1cc(C=C2C(=O)OC(C)(C(C)(C)C)OC2=O)c2ccccc21 (stereo not drawn),44%*
Cc1ccc2oc(-c3ccc(NC(=O)c4ccc5c(c4)OCCO5)cc3O)nc2c1,32%*
CC1=C(C(=O)Nc2ccc(C)cc2C)C(c2cccs2)n2nnnc2N1 (stereo not drawn),i
O=C(NCCCc1ccccc1)C1CC12CCN(C(=O)c1cccc(-c3ccccc3F)c1)CC2 (stereo not drawn),i
Cc1cccc(C(C(=O)N(C)CCc2noc(C3CC3)n2)N(C)C)c1 (stereo not drawn),i
Cc1cc(C)c(/C=C/C(=O)c2cccs2)c(C)c1,44%*
Cc1ccc(Nc2cc(C)nc(N3CCN(S(=O)(=O)c4c(C)cc(C)cc4C)CC3)n2)cc1,i
CCOc1ccc(-c2csc(/C(C#N)=C/c3ccc(N(C)C)cc3)n2)cc1,65%*
Cc1[nH]c2ccc(Cl)cc2c1CCn1ccnc1-c1nccn1C,i
Nc1ccc(-c2nc3ccc(-c4nc5ccc(N)cc5[nH]4)cc3[nH]2)cc1,35%*!
Cc1ccc(Cl)cc1NC(=O)CN1CCCN(Cc2cccc(F)c2)S1(=O)=O,i
O=C(CSc1nnc(-c2ccco2)n1-c1ccccc1)c1ccc(Cl)cc1,i
Cc1cc(C(F)(F)F)nc(N2CCOCC2)n1,i

# Compound activity as filed in PubChem BioAssay.
